Counter-ions that a name gives are not always drawn.
Tests used:
[1] = tested on: Staphylococcus aureus MW2 delta-mecA (mecA-); test: normalized GFP fluorescence (growth of mecA- strain) (fraction of control range); higher = more growth of mecA- strain; details: compound concentration: 150 uM; cefoxitin: subinhibitory; fluorescent label: GFP
Procedure, shortened: (§1)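 Compound at 150 μM (1.5% DMSO) in 1536-well plates received 5 µL/well of pre-induced S. aureus MW2 cells mixed 1:1, gene-carrying with DsRed and gene-deleted with GFP, in LB with a daily-set subinhibitory antibiotic dose, single replicate. After 20 h unshaken at 37 °C, 90% humidity, DsRed (540/590) and GFP (485/520) were measured and scaled per plate between single-strain control medians. Plates with high untreated ratios and rows with DsRed/GFP >10 were excluded.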

[2] = tested on: Staphylococcus aureus MW2 (mecA+); test: normalized DsRed fluorescence (growth of mecA+ strain) (fraction of control range); higher = more growth of mecA+ strain; details: compound concentration: 150 uM; cefoxitin: subinhibitory; fluorescent label: DsRed
Procedure, shortened: as §1

Structure (SMILES)	normalized GFP fluorescence [1]	normalized DsRed fluorescence [2]
Nc1ncn([C@H]2C[C@H](O)[C@@H](CO)O2)c(=O)n1 [Decitabine]	0.242	0.802
CCOC(=O)[N-]c1c[n+](N2CCOCC2)no1	0.369	0.863
CC(C)(C)NCC(O)COc1cccc2c1CC(O)C(O)C2 (centres undefined)	0.721	0.671
C#C[C@]1(O)CC[C@H]2[C@@H]3CCC4=CC(=O)CC[C@@H]4[C@H]3CC[C@@]21C [Norethindrone (Norethisterone)]	0.268	0.621
O=C(NCC1CCCCN1)c1cc(OCC(F)(F)F)ccc1OCC(F)(F)F (centres undefined)	0.508	0.624
COC(=O)Nc1nc2cc(Sc3ccccc3)ccc2[nH]1	0.378	0.601
CC1(C)O[C@@H]2C[C@H]3[C@@H]4CCC5=CC(=O)C=C[C@]5(C)[C@@]4(F)[C@@H](O)C[C@]3(C)[C@]2(C(=O)CO)O1	0.603	0.613
C#C[C@]1(O)CC[C@H]2[C@@H]3CCc4cc(O)ccc4[C@H]3CC[C@@]21C [Ethinyl Estradiol]	0.246	0.449
O=C(O)COCCN1CCN([C@H](c2ccccc2)c2ccc(Cl)cc2)CC1	0.222	0.775
C[C@@H]1O[C@@H](OC[C@H]2O[C@@H](Oc3c(-c4ccc(O)c(O)c4)oc4cc(O)cc(O)c4c3=O)[C@H](O)[C@@H](O)[C@@H]2O)[C@H](O)[C@H](O)[C@H]1O [Rutin (Rutoside)]	0.394	0.725
CNC[C@H](O)[C@@H](O)[C@H](O)[C@H](O)CO [Meglumine]	0.21	0.823
N#Cc1c(N(CC(=O)O)CC(=O)O)sc(C(=O)O)c1CC(=O)O [Strontium ranelate (Protelos)]	0.212	0.694
CC(N/C(=N\C#N)Nc1ccncc1)C(C)(C)C (centres undefined)	0.124	1.44
C[C@H](N)[C@H](O)c1cccc(O)c1	0.482	0.581
c1ccc(CN(CC2=NCCN2)c2ccccc2)cc1	0.974	0.762
CC(Oc1c(Cl)cccc1Cl)C1=NCCN1 (centres undefined)	0.693	0.569
CC(=O)O[C@H]1C(=O)[C@@]2(C)[C@H]([C@H](OC(=O)c3ccccc3)[C@]3(O)C[C@H](OC(=O)[C@H](O)[C@@H](NC(=O)c4ccccc4)c4ccccc4)C(C)=C1C3(C)C)[C@]1(OC(C)=O)CO[C@@H]1C[C@@H]2O [Paclitaxel (Taxol)]	0.188	0.669
Cc1c(OCC(F)(F)F)ccnc1C[S@@+]([O-])c1nc2ccccc2[nH]1	0.348	0.452
CNC1(C)C2CCC(C2)C1(C)C (centres undefined)	0.71	0.669

Structure (SMILES)	normalized GFP fluorescence [1]	normalized DsRed fluorescence [2]
Nc1c(Br)cc(Br)cc1CN[C@H]1CC[C@H](O)CC1 [Ambroxol HCl]	0.21	0.849
OC[C@H]1O[C@@H](c2ccc(Cl)c(Cc3ccc(O[C@H]4CCOC4)cc3)c2)[C@H](O)[C@@H](O)[C@@H]1O	0.499	0.698
NCCc1ccc(O)c(O)c1	0.483	0.728
Oc1ccc(O)cc1	0.379	0.882
Oc1ccc(OCc2ccccc2)cc1	0.0954	0.522
CC1=C(C(=O)O)N2C(=O)[C@@H](NC(=O)[C@H](N)c3ccc(O)cc3)[C@H]2SC1	0.0167	1.2
CCN(CCCc1ccccc1)CCCc1ccccc1	0.1	1.17
CCN(CC)C(=O)C1(c2ccccc2)CC1CN (centres undefined)	0.155	0.617
Nc1nc(F)nc2c1ncn2[C@@H]1O[C@H](COP(=O)(O)O)[C@@H](O)[C@@H]1O	0.362	0.656
c1cnc2cc3c(cc2n1)[C@@H]1CNC[C@H]3C1 [Varenicline tartrate]	0.504	0.508
CCOc1cc(CC(=O)N[C@@H](CC(C)C)c2ccccc2N2CCCCC2)ccc1C(=O)O	-0.00461	0.578
COc1cc2nccc(Oc3ccc(NC(=O)NC4CC4)c(Cl)c3)c2cc1C(N)=O [E7080 (Lenvatinib)]	0.528	0.638
N=C(N)N1CCc2ccccc2C1	0.353	0.808
O=C(O)C1(C(=O)O)CCC1.[NH2-].[NH2-].[Pt+2]	0.26	0.886
CC(=O)/N=c1/sc(S(N)(=O)=O)nn1C	0.574	0.53
OCCN1C[C@H](O)[C@@H](O)[C@H](O)[C@H]1CO	0.514	0.724
CCCCC1C(=O)N(c2ccccc2)N(c2ccc(O)cc2)C1=O (centres undefined)	-0.0111	0.377
C[C@@H]1CCN(C(=O)CC#N)C[C@@H]1N(C)c1ncnc2[nH]ccc12	0.325	0.9
